# High-throughput results: PubChem, National Center for Advancing Translational Sciences (NCATS)
# SW480 rerep = A quantitative high throughput screen for small molecules that induce DNA re-replication in SW480 colon adenocarcinoma cells; Potency, µM (highest dose often 46.1 µM), inactives show at the highest dose re-replication activation, hits mostly activators; SW480 DNA re-replication, Hoechst DNA content imaging, 48 h; 340,000 compounds, 1.8% hits; further: % of control where 0% means no effect; nearly all actives have a fitted effect of over 55% in size
#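 Hoechst fluorescence of nuclei (405 nm excitation, 500-530 nm emission) measured by plate-scanning imager after 48 hr compound exposure at 37 C; re-replication scored as increased number of nuclei with elevated intensity.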
# HT1080 IDH1KD tx = qHTS for induction of synthetic lethality in tumor cells producing 2HG: qHTS for the HT-1080-IDH1KD cell line | AID 686971, 2013 | HT-1080 IDH1 knockdown viability, ATP luminescence, 48 h | 360,000 compounds, 2% hits | Potency, µM (series often up to 46.1 µM), without a hit: at the highest dose activity, negative = toxicity, most hits filed as cytotoxic;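 further: 0% = DMSO wells and -100% = cell-free medium wells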
#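 HT-1080-IDH1KD cells (IDH1 knocked down), 750/well in RPMI with 5% FBS, treated with compound 48 h at 37 degrees C. Viability by CellTiter-Glo luminescence, normalised to DMSO and no-cell wells; concentration-response curves classed.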
# HT1080-NT tox = qHTS for induction of synthetic lethality in tumor cells producing 2HG: qHTS for the HT-1080-NT fibrosarcoma cell line; 360,000 compounds, 1.6% hits; HT-1080-NT fibrosarcoma viability, CellTiter-Glo ATP luminescence, 48 h; Potency, µM (doses to about 46.1 µM), for the others: top-dose activity, negative = less viability, most hits filed as cytotoxic;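 further: NT is the 2HG producing partner of a matched IDH1 knockdown line; 0% = DMSO-treated cells and -100% = media-only wells without cells; nearly all actives have a fitted effect of over 55% in size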
#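 HT-1080-NT fibrosarcoma cells (2HG-overproducing), 750 cells/well in RPMI with 5% FBS, dosed after 2 h and incubated 48 h at 37C. CellTiter-Glo luminescence normalized to DMSO and no-cell wells; concentration-response curves fitted and classed.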
# KB-3-1 cytotox = qHTS assay for MDR1-selective chemotherapeutics: Primary screen using the parental adenocarcinoma cell KB-3-1; KB-3-1 viability, CellTiter-Glo ATP luminescence, 72 h; Potency, µM (titrated, usually from 46.1 µM), most hits filed as cytotoxic; 400,000 compounds, 1.4% hits; further: on the % scale 0 is the no-effect control and ±100 the full control effect; nearly all actives have a fitted effect of over 60% in size
#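 Viability of parental KB-3-1 cells, measured by CellTiter-Glo luminescence, followed a 72 h incubation at 37 °C with pinned compounds in phenol-red-free DMEM containing 10% FBS.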
# KB-V1 MDR tox = qHTS assay for MDR1-selective chemotherapeutics: Primary screen using the drug-selected MDR subline cells KB-V1; 400,000 compounds, 3.4% hits; KB-V1 MDR cells viability, CellTiter-Glo, 72 h; AID 1347076, 2019; Potency, µM (top dose mostly 46.1 µM), hits mostly cytotoxic; further: on the % scale 0 is the no-effect control and ±100 the full control effect; nearly all actives have a fitted effect of over 60% in size
#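 Luminescent ATP read-out (CellTiter-Glo, 10 min) measures survival of drug-selected KB-V1 MDR cells after 72 h, 37 degrees C compound exposure. Medium: phenol-red-free DMEM, 10% FBS. Values from fitted concentration-response curves.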
# MCF10A rerep = A quantitative high throughput screen for small molecules that induce DNA re-replication in MCF 10a normal breast cells. MCF 10A DNA re-replication, Hoechst nuclear intensity, 48 h. 350,000 compounds, 2.9% hits. Potency, µM (titrated, usually from 46.1 µM), inactives show at the highest dose activity, positive = re-replication, hits mostly activators; further: % of control where 0% means no effect; nearly all actives have a fitted effect of over 50% in size
# Starred values were filed as active, the others as inactive; i = inactive; ? = inconclusive; · = not tested or not shown; [ ] = another dose, or the depositor's remark. Most compounds without a hit are left out; they make up all but 8% or so of the library. The call rests on the fitted dose curve; in most records, active means well fitted curve in the direction sought with a large enough effect; inconclusive means small, poorly fitted or top-dose-only effect, or another doubt; inactive means no such curve, though single readings can be large; an effect the other way counts as inactive or inconclusive. Potency means the concentration at half of the fitted maximal effect.
SMILES,SW480 rerep,HT1080 IDH1KD tx,HT1080-NT tox,KB-3-1 cytotox,KB-V1 MDR tox,MCF10A rerep
O=C(NC(=S)N1CCN(c2nc(-c3ccccc3)cs2)CC1)c1cccnc1,?,-5%,-7%,i,21µM*,?
CCCOc1ccc(F)cc1-c1cc(C(=O)Nc2ccc(C)c(NS(C)(=O)=O)c2)[nH]n1,·,?,?,?,23µM*,·
COc1ccc(-c2ncncc2-c2csc(C)n2)c(O)c1OC,-2%,1%,0%,i,i,-6%
Cc1ccc(C)c(S(=O)(=O)N2CCN(c3ncccn3)CC2)c1,2%,?,18µM*,?,?,3%
CS(=O)(=O)N(CC(=O)Nc1ccccc1Sc1ccccc1)C1CCCCC1,16%,?,?,?,5.8µM*,?
O=C(Nc1ccc2c(c1)OCCO2)C1CCN(S(=O)(=O)c2ccc3c(c2)OCCO3)CC1,1%,5%,27%,i,15µM*,7%
NS(=O)(=O)c1ccc(NC(=O)CSc2cn[nH]n2)cc1,-9%,-9%,18%,i,i,-5%
CN1CCN2c3ccccc3CC3(C(=O)OC(C)(C)OC3=O)C2C1 (stereo not given),·,·,·,i,i,·
C/C(=N\O)c1ccc2c3c([nH]c2c1)CCCC3,7%,-11%,0%,8.2µM*,i,?
CCCCn1nnnc1SCC(=O)Nc1sc2c(c1C#N)CCCC2,3%,?,-1%,i,?,11µM*
CCOc1ccc(NC(=O)CSc2nnc(C3CC3)n2C2CC2)cc1,-9%,17%,9%,i,13µM*,-3%
O=C(NN1C(=O)c2cc(Br)ccc2NC1c1cc(Br)cc(Br)c1O)c1ccncc1 (stereo not given),?,?,-28%,i,i,?
O=C(Cc1csc(Nc2nc(=S)[nH]c3ccccc23)n1)NCCCN1CCN(c2ccccc2F)CC1,18µM*,21µM*,21µM*,?,15µM*,7.3µM*
CC(C)(C)c1ccc(S(=O)(=O)Nc2ccccn2)cc1,-4%,0%,14%,i,i,4%
NS(=O)(=O)c1ccc(O)c(NC(=O)c2ccc([N+](=O)[O-])o2)c1,12µM*,?,?,?,?,?
Cc1ccc(F)cc1C(=O)N1CCOCC1c1cc(C(=O)NCc2ccccc2)no1 (stereo not given),·,7%,21%,i,i,·
O=C1CCCCC(=O)N(c2ccccc2)c2ccccc21,-1%,-11%,-15%,i,18µM*,1%
O=C(Nc1ccc(C(F)(F)F)cc1)c1cc(S(=O)(=O)NC2CCCCC2)ccc1F,·,·,·,i,?,·
COc1ccccc1Cn1c(=O)c2ccccc2n2c(Sc3ncnc4sccc34)nnc12,21µM*,?,?,?,?,18µM*
COc1ccc(-c2cc3nc(C)cc(N4CCN(C(=O)c5ccco5)CC4)n3n2)cc1,·,8%,6%,i,i,·
O=C(Nc1cc(-c2ccccc2)nn1-c1c(Cl)cccc1Cl)c1ccc(F)cc1,1%[9.22 µM],-24%,-22%,i,i,15µM*
COC(=O)CC1=NN(c2ccccc2)C(=O)/C1=C\c1ccc(OC)cc1,16%,20%,15%,i,i,18%
CC(=O)CSc1ccc(-c2nc3ccccc3[nH]2)cn1,-11%[9.22 µM],9.2µM*,?,?,9.2µM*,4%
OCCC1CN(Cc2cnc(N3CCOCC3)s2)CCN1C1CCCC1 (stereo not given),-18%,2%,15%,i,i,3%
COC(=O)c1ccc(COc2cc(C)ccc2C)o1,-8%,7%,10%,i,i,0%
SMILES,SW480 rerep,HT1080 IDH1KD tx,HT1080-NT tox,KB-3-1 cytotox,KB-V1 MDR tox,MCF10A rerep
CC(NC(=O)c1cc2c(=O)n3ccccc3nc2n(CC2CCCO2)c1=N)c1ccccc1 (stereo not given),6.5µM*,0%,0%,i,?,5.8µM*
CCOC(=O)c1c(-c2ccc(C)o2)csc1NC(=O)CSc1nncs1,0%,?,?,i,15µM*,3%
c1ccc2c(c1)Sc1ccccc1N2CCN1CCCC1,3%,·,·,·,·,7%
Cc1ccccc1Cn1cnc2c(NS(C)(=O)=O)c(C)c(C)cc21,-10%,-11%,-7%,?,16µM*,?
COCOc1ccc(-c2oc3c(C/C=C(\C)CCC=C(C)C)ccc(O)c3c(=O)c2OCOC)c(OCOC)c1,-14%,1%,-2%,i,i,-4%
O=C(NCCCN1CCN(c2cccc(Cl)c2)CC1)C1(S(=O)(=O)c2ccc(Cl)cc2)CC1,?,-17%,-9%,?,i,?
C=CCNC(=S)NNC(=O)c1ccc(Br)cc1,-8%,4%,11%,15µM*,12µM*,-2%
CC(C)C(C)NC(=O)COc1ccc(S(=O)(=O)N2CCOCC2)cc1Cl (stereo not given),?,3%,1%,i,?,0.58µM*
CCC(C)Oc1ccccc1C1CC(=O)NC2=C1C(=O)CCC2 (stereo not given),18µM*,?,?,?,?,?
C=CCc1cccc2cc(C(=O)N3CCN(C(=O)c4ccco4)CC3)c(=O)oc12,?,-10%,0%,i,?,13µM*
COC(=O)c1c(S(N)(=O)=O)c2ccccc2n1C,2%,-4%,-2%,i,i,1%
COc1cc(C(=O)OCC(=O)Nc2sccc2C(N)=O)cc(OC)c1OC,14%,7.3µM*,?,16µM*,?,?
O=C(NCc1ccco1)c1ccc(OC2CCN(Cc3ccccn3)CC2)cc1,·,-2%,4%,i,i,·
O=C(Cc1ccc(Cl)cc1)NN1C(=O)c2ccccc2C1=O,-3%,11%,15%,i,i,0%
CCn1c(CN2CCOCC2)nc2cc(NC(=O)c3cccc([N+](=O)[O-])c3)ccc21,·,·,·,i,i,·
COc1ccc(NC(=O)C(=O)c2cn(CC(=O)N3CCCC3)c3ccccc23)cc1,0.46µM*,0.37µM*,?,?,?,?
